Assay outcomes (PubChem)
HT1080 IDH1KD tx: kills HT-1080 cells with IDH1 knockdown. hit rate 2% among 360,000. HT-1080 IDH1 knockdown viability, ATP luminescence, 48 h. Potency, µM (highest dose often 46.1 µM), for the others: at the top dose activity, negative = toxicity, actives largely listed as cytotoxic;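 further: potency means the concentration at half of the fitted maximal effect; 0% = DMSO wells and -100% = cell-free medium wells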
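Knockdown cells (IDH1KD HT-1080) received compounds 2 h after plating at 750 cells/well and were kept 48 h at 37 °C in 5% FBS RPMI. A CellTiter-Glo luminescence read gave % activity for curve fitting.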
HT1080-NT tox: kills 2HG-producing HT-1080-NT fibrosarcoma cells | HT-1080-NT fibrosarcoma viability, CellTiter-Glo ATP luminescence, 48 h | Potency, µM (doses to about 46.1 µM), for inactives: at the highest dose activity, negative = less viability, most hits filed as cytotoxic | hit rate 1.6% among 360,000 | AID 686970;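 further: NT is the 2HG producing partner of a matched IDH1 knockdown line; potency means the concentration at half of the fitted maximal effect; 0% = DMSO-treated cells and -100% = media-only wells without cells; nearly all actives have a fitted effect of over 55% in size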
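Fibrosarcoma NT cells, 750 per well in 5% FBS RPMI, were exposed to compound for 48 hours. Viability: CellTiter-Glo luminescence.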
TDP1 cell CPT: DT40-hTDP1 cell growth loss with CPT | hit rate 12% among 420,000 | AID 686979 | chicken DT40 Tdp1-/-;hTDP1 cells + 20 nM CPT, ATP luminescence, 48 h | Potency, µM (doses to about 46.2 µM), inactives show at the top dose activity change, negative = growth inhibition, hits mostly inhibitors; further: potency means the concentration at half of the fitted maximal effect; nearly all actives have a fitted effect of over 55% in size
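Chicken DT40 Tdp1-/- cells stably complemented with human TDP1 were seeded at 400 cells/well in medium containing 20 nM camptothecin, exposed to pin-transferred compounds, and grown at 37 °C for at least 48 hr. Viability was read as ATP luminescence.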
DT40 TDP1 no CPT: qHTS for Inhibitors of human tyrosyl-DNA phosphodiesterase 1 (TDP1): qHTS in cells in absence of CPT; DT40 Tdp1-/- hTDP1 cells, no CPT, ATP luminescence, 48 h; Potency, µM (series often up to 46.2 µM), inactives show top-dose activity change, negative = growth inhibition, hits mostly inhibitors; hit rate 15% among 420,000; further: potency means the concentration at half of the fitted maximal effect; nearly all actives have a fitted effect of over 55% in size
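DT40 Tdp1-/-;hTDP1 cells, no CPT (DMSO vehicle only), 400 cells/well; compounds pin-transferred; ≥48 hr, 37 °C; CellTiter-Glo 30 min RT dark, luminescence read.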
IL1B secr inh: blocks inflammasome-driven IL-1 beta release; THP-1 LPS/ATP IL-1B secretion, AlphaLISA, 16 h; stronger effect = lower value; activity change, % at 57.5 µM; hit rate 4.7% among 360,000; AID 743279; in the data active means activity change below about -50%; inconclusive means mostly about -30% to -49%
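Secreted IL-1B measured by AlphaLISA bead assay after 16 h compound exposure of THP-1 cells; compounds (final up to 57.5 uM) added 1 h before LPS (250 ng/mL) and ATP (1.25 mM) stimulation; lower signal means less secretion.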
* hit, by the source's call; ! = not confirmed by another sample; [ ] = remark or other dose. Compounds with a hit are over-represented: about 19% of the library has one in this group of screens. Unless noted, the call rests on the fitted dose curve; in most records, active means well fitted curve in the direction sought with a large enough effect; inconclusive means small, poorly fitted or top-dose-only effect, or another doubt; inactive means no such curve, though single readings can be large; an effect the other way counts as inactive or inconclusive. Unless noted, on the % scale 0 is the no-effect control and ±100 the full control effect.

Screening Nc1c(C(=O)NCc2ccco2)c2nc3ccccc3nc2n1CCN1CCCCC1 returned HT1080 IDH1KD tx inconclusive, HT1080-NT tox inconclusive, TDP1 cell CPT 23.1µM*, DT40 TDP1 no CPT 23.1µM* and IL1B secr inh -63.3*.
`O=c1c2ccccc2nc(/C=C\c2ccc(F)cc2)n1-c1ccccc1F` gave TDP1 cell CPT 23.1µM* and DT40 TDP1 no CPT inconclusive.
CN(C)N=O was read as HT1080 IDH1KD tx 3.1%, HT1080-NT tox 4.4%, TDP1 cell CPT 16.6%, DT40 TDP1 no CPT -6.6% and IL1B secr inh 10.9.
`COc1ccc(CCNC(=O)CCc2c(C)nc3c(-c4ccc(F)cc4)c(C)nn3c2C)cc1OC` gave TDP1 cell CPT 8.2µM* and DT40 TDP1 no CPT 11.6µM*.
For CC(C)C[C@H]1C(=O)N2CCC[C@H]2[C@]2(O)O[C@](NC(=O)[C@@H]3C=C4c5cccc6[nH]cc(c56)C[C@H]4N(C)C3)(C(C)C)C(=O)N12 the results were HT1080 IDH1KD tx -13.9%, HT1080-NT tox -28.1%, TDP1 cell CPT 20.6µM*, DT40 TDP1 no CPT 16.4µM* and IL1B secr inh -1.7.
Screening COC(=O)OCC12CCC(O1)C1(C)C(=O)OCC21 (stereo not drawn) returned HT1080 IDH1KD tx 11.3%, HT1080-NT tox 7.4%, TDP1 cell CPT inconclusive, DT40 TDP1 no CPT 29.1µM* and IL1B secr inh -5.0.
`CCCCC1(CC)COP(=O)(OCC(Cl)(Cl)Cl)OC1` (stereo not drawn) gave HT1080 IDH1KD tx 18.0%, HT1080-NT tox 7.7%, TDP1 cell CPT -1.2%, DT40 TDP1 no CPT -2.3% and IL1B secr inh 1.3.
`COC(=O)[C@@H]1[C@H]2CC[C@@H](C[C@H]1OC(=O)c1ccccc1)N2C` gave TDP1 cell CPT 12.0% and DT40 TDP1 no CPT -3.8%.
Screening C[C@H](N)Cc1cnc[nH]1 returned TDP1 cell CPT -2.1% and DT40 TDP1 no CPT -10.8%.
For O=c1c2ccccc2nc(/C=C/c2ccccc2F)n1-c1ccccc1O the results were HT1080 IDH1KD tx -11.3%, HT1080-NT tox -12.4%, TDP1 cell CPT -45.1%, DT40 TDP1 no CPT -22.5% and IL1B secr inh -86.5*.
Screening O=C1/C(=C\c2ccc(Cl)cc2Cl)N2CCC1CC2 returned HT1080 IDH1KD tx -14.1%, HT1080-NT tox -9.2%, TDP1 cell CPT 11.6%, DT40 TDP1 no CPT inconclusive and IL1B secr inh -12.2.
Screening CCN(CC)c1ccc(NC(=O)c2cccc(C)c2)cc1S(=O)(=O)Nc1ccccc1OC returned HT1080 IDH1KD tx 0.0%, HT1080-NT tox 5.0%, TDP1 cell CPT 16.4µM*, DT40 TDP1 no CPT 23.1µM* and IL1B secr inh -29.5.
COCCCNC(=O)c1c(N)n(Cc2ccco2)c2nc3ccccc3nc12 was read as HT1080 IDH1KD tx -1.7%, HT1080-NT tox -5.5%, TDP1 cell CPT inconclusive, DT40 TDP1 no CPT 25.9µM* and IL1B secr inh -54.6*.
Screening CC1=C(C/C(C)=C/c2ccccc2)/C(=C/CO)[C@H](O)[C@](C)(O)C12CC2 returned HT1080 IDH1KD tx 16.9%, HT1080-NT tox 18.5%, TDP1 cell CPT inconclusive, DT40 TDP1 no CPT inconclusive and IL1B secr inh -15.1.
COc1ccc(OC)c(CC(C)N)c1 (stereo not drawn) was read as TDP1 cell CPT -19.0%[92.5 µM] and DT40 TDP1 no CPT -15.7%[92.5 µM].
`Cc1ccc(C=C2C(Cl)=C(Cl)C(Cl)=C2Cl)cc1` gave HT1080 IDH1KD tx 0.0%, HT1080-NT tox -20.1%, TDP1 cell CPT 3.26µM*, DT40 TDP1 no CPT 5.17µM* and IL1B secr inh -5.6.
Screening COC(=O)C1=C(c2ccc3ccccc3c2)C[C@@H]2CC[C@H]1N2C(=O)N1CCC(O)CC1 returned HT1080 IDH1KD tx 3.4%, HT1080-NT tox -6.3%, TDP1 cell CPT inconclusive, DT40 TDP1 no CPT inconclusive and IL1B secr inh 19.3.
For C=CCc1cc(OC)c2c(c1OC)OCO2 the results were TDP1 cell CPT 11.6% and DT40 TDP1 no CPT 26.8%.
Screening CCN1C[C@]2(COC)CC[C@H](OC)[C@@]34C5C[C@H]6C(=O)C5[C@](O)(C[C@H]6OC)[C@@](O)(C(OC)C23)[C@@H]14 (stereo partly drawn) returned HT1080 IDH1KD tx -2.4%, HT1080-NT tox -3.6%, TDP1 cell CPT 5.8%, DT40 TDP1 no CPT -3.7% and IL1B secr inh 6.0.
Screening Cc1ccc(NC(=O)C2CCCN(C(=O)c3cnn(-c4ccccc4)c3-n3cccc3)C2)cc1 (stereo not drawn) returned TDP1 cell CPT 14.6µM* and DT40 TDP1 no CPT 18.4µM*.
For O=C1NC(=O)C(=Cc2ccc(-c3ccc(F)cc3O)o2)C(=O)N1 the results were HT1080 IDH1KD tx inconclusive, HT1080-NT tox inconclusive, TDP1 cell CPT inconclusive, DT40 TDP1 no CPT inconclusive and IL1B secr inh -76.9*.
Screening CCCCCCCCCC(=O)O[C@H]1CC[C@H]2[C@@H]3CCC4=CC(=O)CC[C@]4(C)[C@H]3CC[C@]12C returned TDP1 cell CPT 4.1% and DT40 TDP1 no CPT -0.5%.
Screening CCC(C)(C)n1nnnc1C(c1cccs1)N1CC=C(c2ccc(F)cc2)CC1 (stereo not drawn) returned HT1080 IDH1KD tx -9.3%, HT1080-NT tox inconclusive, TDP1 cell CPT 23.1µM*, DT40 TDP1 no CPT inconclusive and IL1B secr inh -66.8*.
`Cc1ccc(-n2c(/C=C/c3ccccc3)nc3ccccc3c2=O)cc1C` gave TDP1 cell CPT 16.4µM* and DT40 TDP1 no CPT 23.1µM*.
`CC(C)CCn1c(N)c(C(=O)NCc2cccs2)c2nc3ccccc3nc21` gave HT1080 IDH1KD tx 2.0%, HT1080-NT tox 9.7%, TDP1 cell CPT inconclusive, DT40 TDP1 no CPT inconclusive and IL1B secr inh inconclusive.
For COc1cc([N+](=O)[O-])c2ncccc2c1[N+](=O)[O-] the results were HT1080 IDH1KD tx 7.31µM*, HT1080-NT tox 14.6µM*, TDP1 cell CPT 2.59µM*, DT40 TDP1 no CPT 4.61µM* and IL1B secr inh -116.6*.
Screening CC[C@H](C)/C=C(C)/C=C/C1=CC2=C(Cl)C(=O)[C@@](C)(OC(C)=O)C(=O)C2=CO1 returned HT1080 IDH1KD tx -3.2%, HT1080-NT tox 23.6%, TDP1 cell CPT inconclusive, DT40 TDP1 no CPT inconclusive and IL1B secr inh -12.7.
Screening CCOc1ccc(-n2c(CC)nc3ccccc3c2=O)cc1 returned HT1080 IDH1KD tx 3.8%, HT1080-NT tox 2.7%, TDP1 cell CPT -28.4%, DT40 TDP1 no CPT inconclusive and IL1B secr inh 39.6.
For C=C1C[C@@H]2[C@H](CC[C@]3(C)C(=O)CC[C@@H]23)[C@@]2(C)C=CC(=O)C=C12 the results were TDP1 cell CPT 16.4µM* and DT40 TDP1 no CPT 8.41µM*.
`COC(=O)C1=C(c2cccc(OCc3ccccc3)c2)C[C@@H]2CC[C@H]1N2C(=O)NCc1cccc(F)c1` gave HT1080 IDH1KD tx -22.9%, HT1080-NT tox inconclusive, TDP1 cell CPT inconclusive, DT40 TDP1 no CPT inconclusive and IL1B secr inh -15.2.
For CCOc1ccc2nc(NC(=O)c3cccn(Cc4ccc(C)cc4)c3=O)sc2c1 the results were TDP1 cell CPT -8.9% and DT40 TDP1 no CPT -11.3%.
